Data on eight compounds can be found in PubChem BioAssay (NCATS).

Each structure is given as a SMILES string. Results filed as inconclusive are left out. Active and inactive are the calls of the source. Unless noted, calls come from the whole dose curve; as a rule, active = well fitted curve in the direction sought with a large enough effect; inconclusive = small, poorly fitted or top-dose-only effect, or another doubt; inactive = no such curve, though single readings can be large; an effect the other way counts as inactive or inconclusive.

Assay [1] in a line: Counterscreen qHTS for small molecule stabilizers of the endoplasmic reticulum resident proteome: GLuc-NoTag assay (AID 1508627).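 Note: 0% = thapsigargin alone and -100% = DMSO vehicle control.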 The method, boiled down: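 Secreted GLuc lacking the SERCaMP modification is measured in SH-SY5Y cells exposed to compound for 19 h and then to thapsigargin (100 nM, 4 h) to deplete ER calcium; hits retested at 11 concentrations, up to 76.6 uM.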
For orientation: Counterscreens check selectivity or assay interference.

Assay [2] can be described thus: Confirmatory qHTS for small molecule stabilizers of the endoplasmic reticulum resident proteome: Secreted ER Calcium Modulated Protein (SERCaMP) assay (AID 1508628).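 Note: SH-SY5Y cells given compound 16 h then thapsigargin 100 nM for 4 h; % is set by controls: 0 for no effect and ±100 for the full control effect; nearly all actives have a fitted effect of over 40% in size.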 The method, boiled down: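 GLuc-SERCaMP-expressing SH-SY5Y cells, pretreated 16 h with compound, are challenged with thapsigargin to empty ER calcium stores; after 4 h, coelenterazine is added directly to the medium and luminescence is imaged.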
(In general: In qHTS, concentration-response curves come from the screen itself.)

A short description of assay [3]: Cell Viability qHTS for small molecule stabilizers of the endoplasmic reticulum resident proteome (AID 1508629).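 Note: human SH-SY5Y neuroblastoma cells carrying the GLuc-SERCaMP reporter; compound exposure about 46 h in total before the viability read; % is set by controls: 0 for no effect and ±100 for the full control effect.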 The settings on record: cell viability counter-screen, 100 nM thapsigargin for final 4 h.
Assay [4] has as its target Lysosomal acid glucosylceramidase (Homo sapiens) (UniProt P04062). The experiment in a line: Glucocerebrosidase-p2 (AID 348; in the data active = potency below about 10 µM; note: potency is the fitted concentration of half-maximal effect). The settings on record: purified GBA, blue fluorogenic substrate, 40 min. A digest of the protocol:
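Normal human glucocerebrosidase (0.2 nM) with blue fluorogenic substrate (80 uM final) in citrate/phosphate pH 5.9 with 10mM sodium taurocholate, 0.01% tween-20; 40 min RT, NaOH/glycine stop; fluorescence Ex 365/Em 440; AC50 from a titration from 0.6 nM upwards.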

The target of assay [5] is Cytochrome P450 1A2 (Homo sapiens) (UniProt P05177). Put plainly: p450-cyp1a2 (AID 410; calls by dose curve; note: potency is the fitted concentration of half-maximal effect;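 for activity change, negative = inhibition: -100% = full effect of reference inhibitor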). A digest of the protocol:
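20nM CYP1A2, 100uM Luciferin-ME (=Km), 100mM KPO4; cpd 10 min RT; +NADPH regen, 60 min RT; stop/detect 20 min; luminescence. Normalized to furafylline 57 uM = full inhibition.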

Assay [6] is described as follows: Stat Signaling Pathway (AID 446; active = well fitted curve in either direction with a large enough effect, not every such curve was filed as active;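 note: ME-180 cervical cancer cells given 40 pM IL-6 alongside compound; SIE-controlled beta-lactamase reporter measured as 460/530 nm FRET emission ratio; % is set by controls: 0 for no effect and ±100 for the full control effect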). The settings on record: ME-180 SIE beta-lactamase reporter, IL-6 stimulated, 5 h; at 7.69 µM (top of the series) unless noted. A digest of the protocol:
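Overnight-plated ME-180 cells bearing a STAT Inducible Element beta-lactamase reporter; 5 h co-exposure to compound and 40 pM IL-6; values normalized to 300 pM IL-6 and 125 nM JAK inhibitor controls.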

Assay [7] has as its target Glucocorticoid receptor (Homo sapiens) (UniProt P04150). The experiment in a line: GR-GFP Redistribution (AID 450;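 active = compounds whose dose series gives a full or clear partial fitted curve of increased nuclear translocation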; note: potency is the fitted concentration of half-maximal effect). The settings on record: U2OS GR-GFP nuclear translocation, laser cytometry, 2 h.
Assay [8] shares this target. The experiment in a line: GR-EFC Redistribution (AID 451; calls by dose curve; note: potency is the fitted concentration of half-maximal effect). The settings on record: CHO-K1 GR-EFC translocation, beta-gal luminescence, 2 h. The method, boiled down:
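CHO-K1 cells stably expressing nuclear-localized β-gal enzyme acceptor and GR fused C-terminally to the enzyme donor fragment; ligand-driven nuclear translocation restores β-gal by complementation. Compounds titrated up to 46 uM final, 2 h at 37 °C; luminescence read.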

Assay [9] has as its target Mitogen-activated protein kinase 10 (Mus musculus) (UniProt Q61831). Put plainly: JNK3 AlphaScreen Assay (AID 530; active = well fitted curve in either direction with a large enough effect, not every such curve was filed as active;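 note: kinase came from lysate of stimulated human HepG2 cells; signal reports phosphorylation of biotinylated GST-cJun 1-79 at Ser73 with 10 µM ATP; % is set by controls: 0 for no effect and ±100 for the full control effect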). The method, boiled down: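 Biotinylated GST-cJun(1-79) served as substrate for JNK3 in HepG2 lysates stimulated with IL-1beta and TNF-alpha. ATP was 10 uM final, pH 7.6. Ser73 phosphorylation was quantified by AlphaScreen (680 nm excitation).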
For orientation: Alpha assays give light when donor and acceptor beads are brought close together.

Assay [10] in a line: qHTS Assay for Lipid Storage Modulators (AID 1519; calls by dose curve). The settings on record: Drosophila S3 cells, BODIPY lipid droplet/cell ratio, laser cytometry, cells loaded with oleic acid; for activity change, negative = inhibition: at 57.5 µM (top of the series). A digest of the protocol: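 Cells seeded at 5,000 per well were treated with compounds over a concentration series and loaded with oleic acid (400 uM, as added). Lipid droplet fluorescence (488 nm excitation, 500-530 nm channel) was read by laser-scanning cytometry and normalized to 20 uM Triacsin C.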

A short description of assay [11]: AP1 Signaling Pathway (AID 357; active = well fitted curve in either direction with a large enough effect, not every such curve was filed as active; note: % is set by controls: 0 for no effect and ±100 for the full control effect). The settings on record: ME-180 AP-1-bla reporter, EGF-induced, beta-lactamase ratio, 5 h; at 7.69 µM (top of the series) unless noted. The method, boiled down: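 ME-180 cells with beta-lactamase reporter under AP-1 response element, stimulated with EC50 EGF; compounds tested in titration series, 5 h at 37 °C. CCF4 substrate added 2.5 h at room temperature; 460/530 nm emission ratio gave %activity and AC50.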

A short description of assay [12]: NFAT Signaling Pathway (AID 444; active = well fitted curve in either direction with a large enough effect, not every such curve was filed as active). The settings on record: Jurkat NFAT-bla M1, carbachol, beta-lactamase ratio, 5 h; at 7.69 µM (top of the series) unless noted. The method, boiled down: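 Jurkat cells carrying an NFAT-driven β-lactamase reporter and co-transfected muscarinic M1 receptor were treated with compound plus carbachol (1 uM final, an EC50 level) for 5 h at 37 °C. CCF4 loading followed for 1 h at RT; 460/530 nm ratio gave %activity.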

Assay [13] deals with 3',5'-cyclic-AMP phosphodiesterase 4B (Homo sapiens) (UniProt Q07343). Put plainly: qHTS Assay for Inhibitors of PDE-IV (AID 607; active = well fitted activation curve with a large enough effect in the main read-out, with a control signal flat, not every such curve was filed as active; note: % of control where 0% means no effect). A digest of the protocol: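 Live HEK293 cells with a modified cyclic nucleotide-gated (CNG) channel report intracellular cAMP via membrane-potential dye fluorescence (ex 535/em 590 nm). Endogenous PDE-IV was targeted. Compounds were tested at up to 22.9 uM final; RO 20-1724 100 uM served as control.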

Assay [14] addresses Cytochrome P450 3A4 (Homo sapiens) (UniProt P08684). Put plainly: qHTS Assay for Activators of Cytochrome P450 3A4 (AID 885). Note: nearly all actives have a fitted effect of over 65% in size. The method, boiled down:
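Using 20nM recombinant human CYP3A4 in potassium phosphate (200mM), substrate Luciferin-PPXE at 25uM, luminescent luciferin detection followed a 60-min RT NADPH reaction; data scaled to 57 uM ketoconazole.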

Assay [15] is described as follows: qHTS Assay for Identification of Small Molecule Agonists for Hypoxia Response Element Signaling Pathway (AID 914; active = well fitted activation curve with a large enough effect in the signal ratio, with a control signal flat, not every such curve was filed as active; the % refers to the signal ratio; note: % of control where 0% means no effect). The settings on record: ME-180 (cervical carcinoma) HRE-bla reporter, beta-lactamase ratio, CoCl2, 17 h; activation: stronger effect = higher value. A digest of the protocol: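 HRE-bla ME-180 cells, overnight plating in Opti-MEM with 0.5% dialyzed FBS; cpd titration + EC50 CoCl2, 17 h, 37 degrees Celsius; CCF4 2.5 h RT; 460/530 nm ratio; AC50.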

Assay [16] deals with Dual specificity protein kinase CLK4 (Homo sapiens) (UniProt Q9HAZ1). The experiment in a line: qHTS Assay for Inhibitors of CDC-like Kinase 4 (Kinase-Glo Assay) (AID 1770). Note: % is set by controls: 0 for no effect and ±100 for the full control effect; nearly all actives have a fitted effect of over 65% in size. The method, boiled down:
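Inhibition was judged from remaining ATP, measured by Ultra-Glo luciferase bioluminescence after Clk4 (25 nM) had acted on RS peptide at 1 uM ATP for 4.5 hours, room temperature.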

For assay [17] the target is unchanged. Put plainly: qHTS Assay for Inhibitors of CDC-like Kinase 4 (ADP-Glo Assay) (AID 1771). Note: % is set by controls: 0 for no effect and ±100 for the full control effect; nearly all actives have a fitted effect of over 70% in size. A digest of the protocol: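 25 nM Clk4, 100 uM RS peptide, 1 uM ATP (final); 2 mM MgCl2, 0.5 mM EGTA, 2.5 mM DTT, 0.01% Triton X-100; 1 hr RT. ADP-Glo readout: ATP depletion 45 min, conversion/luciferase 30 min, luminescence.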
Assay [18] shares this target. The experiment in a line: qHTS Assay for Inhibitors of CDC-like Kinase 4 (ADP-FP Assay) (AID 1795).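 Note: recombinant human CLK4 phosphorylating RS repeat peptide at 1 µM ATP; % is set by controls: 0 for no effect and ±100 for the full control effect; nearly all actives have a fitted effect of over 60% in size.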 The method, boiled down:
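Inhibition of ADP formation by 6.25 nM Clk4 is measured using 1 uM ATP and 100 uM RS repeat peptide over one hour. Produced ADP displaces a fluorescent tracer from antibody, lowering polarization.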

The target of assay [19] is Rap guanine nucleotide exchange factor 3 (Homo sapiens) (UniProt O95398). Put plainly: Confirmatory qHTS for agonist of cAMP-regulated guanine nucleotide exchange factor 3 (EPAC1) (AID 1645881).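 Note: EPAC1 catalysed release of BODIPY-GDP from Rap1B seen as fluorescence loss; nearly all actives have a fitted effect of over 75% in size.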
In assay [20] the target is Rap guanine nucleotide exchange factor 4 (Homo sapiens) (UniProt Q8WZA2). The experiment in a line: Confirmatory qHTS for agonist of cAMP-regulated guanine nucleotide exchange factor 4 (EPAC2) (AID 1645884).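 Note: nucleotide exchange releases bodipy-GDP from Rap1 and this lowers its fluorescence; % is set by controls: 0 for no effect and ±100 for the full control effect; nearly all actives have a fitted effect of over 65% in size.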
Assay [21] has as its target Ubiquitin carboxyl-terminal hydrolase 1 (Homo sapiens) (UniProt O94782). Put plainly: Inhibitors of USP1/UAF1: Pilot qHTS (AID 504865).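 Note: rhodamine fluorescence freed from ubiquitin-rhodamine substrate followed over time; top concentration of the series differs between compounds; % is set by controls: 0 for no effect and ±100 for the full control effect; nearly all actives have a fitted effect of over 35% in size.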 The method, boiled down:
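Kinetic fluorescence assay: 1nM USP1/UAF1, 15 min compound preincubation, then 150nM Ub-Rho; 480/540 nm.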

The target of assay [22] is Cytochrome P450 3A4 (Homo sapiens) (UniProt P08684). Put plainly: qHTS Assay for Inhibitors and Substrates of Cytochrome P450 3A4 (AID 884). Note: potency is the fitted concentration of half-maximal effect; nearly all actives have a fitted effect of over 50% in size. A digest of the protocol: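 Luminescent readout of luciferin produced by CYP3A4 (20 nM) dealkylation of Luciferin-PPXE, 25 uM (its KM). NADPH-driven reaction ran 60 min at RT after 10 min compound preincubation; data scaled to 57 uM ketoconazole as 100% inhibition.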

Setting [23] is: measured here: cell count channel max response.
Where [24] appears, read: measured here: lipid channel max response.

Chain of Glucocorticoid receptor (Homo sapiens) (P04150 whole entry, looked up): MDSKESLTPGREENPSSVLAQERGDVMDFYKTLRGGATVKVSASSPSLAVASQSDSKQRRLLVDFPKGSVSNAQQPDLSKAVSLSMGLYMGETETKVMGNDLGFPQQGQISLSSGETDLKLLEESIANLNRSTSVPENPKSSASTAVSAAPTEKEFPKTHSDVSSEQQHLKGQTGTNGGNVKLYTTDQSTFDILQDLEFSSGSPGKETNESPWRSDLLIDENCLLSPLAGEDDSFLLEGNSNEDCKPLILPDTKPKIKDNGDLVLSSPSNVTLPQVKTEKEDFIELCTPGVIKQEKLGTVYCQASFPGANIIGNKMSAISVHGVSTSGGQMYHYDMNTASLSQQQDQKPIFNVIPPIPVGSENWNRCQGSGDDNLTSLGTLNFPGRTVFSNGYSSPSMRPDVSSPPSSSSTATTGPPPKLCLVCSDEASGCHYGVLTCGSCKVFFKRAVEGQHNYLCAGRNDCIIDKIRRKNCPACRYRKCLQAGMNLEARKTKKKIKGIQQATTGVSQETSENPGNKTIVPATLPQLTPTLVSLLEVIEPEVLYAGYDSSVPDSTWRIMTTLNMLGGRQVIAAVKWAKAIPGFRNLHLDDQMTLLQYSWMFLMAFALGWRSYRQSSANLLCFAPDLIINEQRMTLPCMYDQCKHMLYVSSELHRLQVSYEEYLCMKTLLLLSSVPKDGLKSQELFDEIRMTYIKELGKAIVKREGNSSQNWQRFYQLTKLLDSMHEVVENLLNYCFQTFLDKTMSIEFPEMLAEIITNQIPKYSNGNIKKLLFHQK
Chain of Cytochrome P450 3A4 (Homo sapiens) (P08684 whole entry, looked up): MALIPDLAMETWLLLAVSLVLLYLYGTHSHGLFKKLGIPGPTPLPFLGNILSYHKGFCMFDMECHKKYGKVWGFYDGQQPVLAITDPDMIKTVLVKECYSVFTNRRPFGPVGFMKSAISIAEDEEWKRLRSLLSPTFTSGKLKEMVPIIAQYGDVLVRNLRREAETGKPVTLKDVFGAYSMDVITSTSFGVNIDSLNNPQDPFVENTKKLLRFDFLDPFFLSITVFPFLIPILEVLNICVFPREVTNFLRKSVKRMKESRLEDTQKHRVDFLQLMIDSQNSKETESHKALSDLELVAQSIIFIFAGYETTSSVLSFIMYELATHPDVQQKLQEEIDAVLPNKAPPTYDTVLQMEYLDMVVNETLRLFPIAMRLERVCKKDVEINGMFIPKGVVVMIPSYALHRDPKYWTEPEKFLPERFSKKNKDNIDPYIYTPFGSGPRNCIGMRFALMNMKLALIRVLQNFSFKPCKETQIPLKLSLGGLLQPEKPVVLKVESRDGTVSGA
Chain of Cytochrome P450 1A2 (Homo sapiens) (P05177 whole entry, looked up): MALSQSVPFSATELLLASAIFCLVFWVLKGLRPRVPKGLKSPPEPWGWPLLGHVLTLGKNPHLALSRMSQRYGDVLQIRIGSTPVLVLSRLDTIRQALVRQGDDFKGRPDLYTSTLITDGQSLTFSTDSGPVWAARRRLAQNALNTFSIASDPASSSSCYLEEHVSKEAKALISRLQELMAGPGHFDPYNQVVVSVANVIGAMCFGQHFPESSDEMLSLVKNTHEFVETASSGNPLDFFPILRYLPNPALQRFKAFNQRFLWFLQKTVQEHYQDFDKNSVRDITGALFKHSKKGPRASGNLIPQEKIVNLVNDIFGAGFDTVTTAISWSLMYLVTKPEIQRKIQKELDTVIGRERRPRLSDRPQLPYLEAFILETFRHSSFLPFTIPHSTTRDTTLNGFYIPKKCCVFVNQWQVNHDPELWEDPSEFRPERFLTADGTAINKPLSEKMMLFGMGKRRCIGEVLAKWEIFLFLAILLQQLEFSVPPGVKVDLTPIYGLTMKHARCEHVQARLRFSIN
Chain of Dual specificity protein kinase CLK4 (Homo sapiens) (Q9HAZ1 whole entry, looked up): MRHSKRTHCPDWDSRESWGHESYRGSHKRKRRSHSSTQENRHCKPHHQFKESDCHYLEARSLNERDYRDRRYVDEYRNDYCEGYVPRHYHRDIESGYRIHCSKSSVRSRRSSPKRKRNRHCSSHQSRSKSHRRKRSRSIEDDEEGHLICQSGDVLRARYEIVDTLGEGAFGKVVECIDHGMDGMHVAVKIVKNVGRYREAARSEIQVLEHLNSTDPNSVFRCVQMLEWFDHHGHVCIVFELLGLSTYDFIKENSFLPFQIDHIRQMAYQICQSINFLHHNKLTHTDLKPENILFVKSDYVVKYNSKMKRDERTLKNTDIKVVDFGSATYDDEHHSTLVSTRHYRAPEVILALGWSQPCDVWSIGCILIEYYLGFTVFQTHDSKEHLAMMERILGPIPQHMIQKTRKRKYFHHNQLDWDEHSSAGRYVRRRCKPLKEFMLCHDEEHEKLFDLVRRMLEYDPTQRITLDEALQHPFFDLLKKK
Chain of Lysosomal acid glucosylceramidase (Homo sapiens) (P04062 whole entry, looked up): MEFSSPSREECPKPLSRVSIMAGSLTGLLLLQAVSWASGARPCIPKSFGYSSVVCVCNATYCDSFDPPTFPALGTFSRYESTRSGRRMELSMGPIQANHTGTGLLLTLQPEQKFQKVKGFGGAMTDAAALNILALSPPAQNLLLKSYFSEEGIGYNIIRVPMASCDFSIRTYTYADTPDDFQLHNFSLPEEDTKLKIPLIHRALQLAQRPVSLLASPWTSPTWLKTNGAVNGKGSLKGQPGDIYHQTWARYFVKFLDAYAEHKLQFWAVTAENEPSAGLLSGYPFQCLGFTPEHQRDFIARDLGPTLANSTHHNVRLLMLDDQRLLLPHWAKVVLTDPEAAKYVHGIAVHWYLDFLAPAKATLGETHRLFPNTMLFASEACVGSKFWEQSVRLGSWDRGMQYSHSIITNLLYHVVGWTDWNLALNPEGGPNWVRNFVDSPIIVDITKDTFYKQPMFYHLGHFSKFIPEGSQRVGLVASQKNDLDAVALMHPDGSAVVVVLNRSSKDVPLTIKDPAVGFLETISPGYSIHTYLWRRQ
Chain of 3',5'-cyclic-AMP phosphodiesterase 4B (Homo sapiens) (Q07343 whole entry, looked up): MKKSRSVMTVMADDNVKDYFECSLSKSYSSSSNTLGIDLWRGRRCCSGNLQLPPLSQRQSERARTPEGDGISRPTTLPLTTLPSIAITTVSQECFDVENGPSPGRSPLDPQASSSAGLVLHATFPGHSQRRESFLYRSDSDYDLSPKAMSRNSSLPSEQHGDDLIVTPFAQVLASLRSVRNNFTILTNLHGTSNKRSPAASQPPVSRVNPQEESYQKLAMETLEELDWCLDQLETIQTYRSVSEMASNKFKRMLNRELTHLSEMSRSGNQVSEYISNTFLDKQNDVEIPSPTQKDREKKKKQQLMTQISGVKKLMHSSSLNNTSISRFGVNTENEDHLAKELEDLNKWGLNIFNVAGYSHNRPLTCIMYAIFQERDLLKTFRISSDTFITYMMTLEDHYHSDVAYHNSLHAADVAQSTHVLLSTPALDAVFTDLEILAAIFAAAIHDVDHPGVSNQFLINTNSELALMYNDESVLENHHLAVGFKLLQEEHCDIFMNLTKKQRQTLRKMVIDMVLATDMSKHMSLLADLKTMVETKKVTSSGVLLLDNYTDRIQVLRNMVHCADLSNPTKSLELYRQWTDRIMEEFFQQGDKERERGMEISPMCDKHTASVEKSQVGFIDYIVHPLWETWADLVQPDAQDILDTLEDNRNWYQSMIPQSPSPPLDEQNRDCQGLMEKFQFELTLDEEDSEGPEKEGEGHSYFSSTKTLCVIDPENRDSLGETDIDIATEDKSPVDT
Chain of Rap guanine nucleotide exchange factor 3 (Homo sapiens) (O95398 whole entry, looked up): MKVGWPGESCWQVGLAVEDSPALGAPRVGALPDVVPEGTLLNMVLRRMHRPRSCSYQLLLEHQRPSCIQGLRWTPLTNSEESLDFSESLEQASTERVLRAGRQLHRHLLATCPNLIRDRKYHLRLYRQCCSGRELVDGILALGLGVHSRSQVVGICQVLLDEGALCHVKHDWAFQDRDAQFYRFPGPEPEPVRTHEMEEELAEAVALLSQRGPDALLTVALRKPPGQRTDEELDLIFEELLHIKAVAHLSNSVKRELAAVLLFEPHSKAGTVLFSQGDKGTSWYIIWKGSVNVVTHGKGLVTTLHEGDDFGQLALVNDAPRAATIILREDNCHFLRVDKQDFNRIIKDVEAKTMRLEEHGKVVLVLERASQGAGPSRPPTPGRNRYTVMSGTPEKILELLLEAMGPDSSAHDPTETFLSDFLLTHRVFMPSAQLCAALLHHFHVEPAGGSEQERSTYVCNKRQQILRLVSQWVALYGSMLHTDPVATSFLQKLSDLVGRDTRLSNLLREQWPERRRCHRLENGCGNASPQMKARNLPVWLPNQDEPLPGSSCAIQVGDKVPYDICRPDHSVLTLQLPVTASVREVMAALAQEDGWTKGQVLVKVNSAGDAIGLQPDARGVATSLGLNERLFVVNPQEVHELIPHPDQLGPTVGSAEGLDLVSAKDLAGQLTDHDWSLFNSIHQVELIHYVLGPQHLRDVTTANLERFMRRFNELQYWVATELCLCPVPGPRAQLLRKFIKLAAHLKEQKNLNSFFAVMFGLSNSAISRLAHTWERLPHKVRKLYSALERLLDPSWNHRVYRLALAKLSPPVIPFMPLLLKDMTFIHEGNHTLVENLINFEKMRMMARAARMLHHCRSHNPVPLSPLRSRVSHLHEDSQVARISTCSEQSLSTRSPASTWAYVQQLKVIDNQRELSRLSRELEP

Take `Cc1ccc(-n2c(C)cc(/C=N/NC(=O)c3ccncc3)c2C)cc1C`: the Potency result in assay [1] and in [2] was “inactive” throughout. Moreover, in [3], the max response was 2.93% (inactive).
Turning to `N#CCCn1c(=O)c(-c2ccc(Cl)cc2)nc2cnc(OCc3ccccc3)nc21`, the Potency in assay [4] is > 11.4 µM (inactive); in [5] it was 2 µM (active); in assay [7], > 9.22 µM (inactive); in assay [8] it was > 46 µM (inactive). Besides, the activity, negative = inhibition in [6] is 1.91% (inactive). Besides, in assay [9], the outcome was inactive. In addition, the activity change, negative = inhibition in [10] is 5.27% (inactive). The results for the max response in assay [10] (setting [23]) and in [10] (setting [24]) were 8.68% and 16.3%, respectively. Also, the Potency result in assay [1] and in assay [2] was “inactive” throughout.
For `O=C(Nc1cccc(F)c1)N1CCCC2(CCNCC2)C1`, the Potency in assay [4] was > 11.4 µM (inactive); in assay [8], > 46 µM (inactive). For the same compound, the values for the activity change, negative = inhibition in [11] and in assay [12] were -6.17% (inactive) and 12.2% (inactive), respectively. The Potency result in [5], in assay [13], in assay [14] and in assay [1] was “inactive” each time. In addition, the activity, negative = inhibition in assay [6] is -5.47% (inactive). Moreover, the result in assay [9] was inactive. Besides, the max response in [3] was 8.67% (inactive).
As to `CN1CCN(c2ncncc2-c2ccccc2C(F)(F)F)CC1`, the Potency in assay [4] was > 11.4 µM (inactive); in [5], 31.6 µM (active); in [7], > 46 µM (inactive); in assay [8], > 46 µM (inactive). Also, the activity change, negative = inhibition in [11] is 1.62% (inactive); in [10], 6.69% (inactive). For the same compound, the activity, negative = inhibition in assay [6] is 0.819% (inactive). Besides, the result in assay [9] was inactive. Also, the Potency entry in [13], in assay [14], in assay [16], in assay [17], in assay [18] and in assay [1] was “inactive” in each case. Besides, the activation in assay [15] was 5.49% (inactive). The max response in assay [10] (setting [23]) is 25.9%; in [10] (setting [24]) it was 29.8%; in assay [3], 18.7% (inactive).
As for `Cc1ccccc1-c1nccc(Nc2ccc(F)cc2)n1`, the values for the Potency in [4], in [7] and in assay [8] were > 11.4 µM (inactive), > 46 µM (inactive) and > 46 µM (inactive), respectively. In addition, the activity change, negative = inhibition is -8.14% (inactive) in assay [11] and -3.97% (inactive) in assay [12]. Also, in assay [6], the activity, negative = inhibition was -11% (inactive). Moreover, the compound was called inactive in assay [9], in assay [19] and in assay [20]. Moreover, the Potency result in assay [16], in [17], in [18], in assay [1] and in [2] was “inactive” throughout.
Regarding `CCCCCCCCCCCCc1ccccc1O`, in assay [1], the Potency result was “inactive”. Also, the max response in [3] was 11.8% (inactive).
In the case of `CN1CCN(c2ncc3nc(-c4cccs4)c(=O)n(-c4ccccc4)c3n2)CC1`, the Potency is > 11.4 µM (inactive) in [4], 3.16 µM (active) in assay [5], > 9.22 µM (inactive) in [7] and > 46 µM (inactive) in assay [8]. Also, in assay [9], the compound was called inactive. Besides, the Potency entry in assay [14], in assay [16], in [17], in assay [18], in [21] and in [1] was “inactive” throughout. For the same compound, in [10], the activity change, negative = inhibition is -0.619% (inactive). For the same compound, the results for the max response in [10] (setting [23]) and in assay [10] (setting [24]) were 22.3% and 18.9%, respectively.
Consider `COCCn1c(=O)c(-c2ccc(Cl)cc2)nc2cnc(OC)nc21`, for which the Potency in assay [4] was > 11.4 µM (inactive); in [5], 0.398 µM (active); in assay [7], > 9.22 µM (inactive); in assay [8] it was > 46 µM (inactive); in [22], 7.94 µM (active). The activity change, negative = inhibition in assay [11] was 5.96% (inactive); in assay [12] it was 0.766% (inactive). Further, the activity, negative = inhibition in assay [6] was -10.9% (inactive). Further, in assay [9], the result was inactive. In addition, the Potency entry in assay [13], in assay [14], in assay [1] and in assay [2] was “inactive” in each case.
